From PubChem BioAssay AID463173 (ICCB-Longwood Screening Facility, Harvard Medical School, 2010) come the findings set out here.

Screen size: about 52,000 compounds; about 4,300 (8.3%) were called active. This is one part of a sample in which actives are shown more often than they occur. A number with no mark means an inactive call. No stated cut-off is given here; in the data, active means survival mostly below about 52% (no sharp cut-off); inactive means mostly above about 56%.

This test deals with DeltatarO mutant. As to the kind of experiment: growth inhibition of S. aureus wild type versus tarO mutant, primary screen, teichoic acid synthesis inhibitors, RN4220, OD600 (AID 463173). The note with it: OD600, 18 h, stronger effect = lower value, screened at 18.75 µg/mL (by protocol).
On to `Cc1ccc(CNC(=O)Cc2csc3ccccc23)cc1`, for which the survival was 93%. Take `CCNC(=O)c1cnc2c(-c3ccccc3)c(C)nn2c1C`: the survival is 8% (active). As to `CCCCOc1ccc(CNC(=O)C2COc3ccc(OC)cc3C2)cc1` (stereo unspecified), the survival is 94%.

As for `Cc1cccc(N(CC(=O)NCCSc2ccc(Cl)cc2)S(=O)(=O)c2ccccc2)c1C`, the survival is 49%. In the case of `CCCC(c1nnnn1Cc1ccccc1)N1CCN(c2ccccc2)CC1` (stereo unspecified) it was 42% (active). Turning to `Cc1ccc(C)c(CSc2cn(CCNC(=O)c3cccs3)c3ccccc23)c1`, the survival was 71%. For `COc1cc(NC(=O)c2cccc3c2C(=O)N(C2CCCCC2)C3)cc(OC)c1OC`, the survival was 53%. Take `CCCC12CN3CC(CCC)(CN(C1)C3c1ccc(OCc3ccccc3)cc1)C2=O` (stereo unspecified): the survival is 112%. As for `O=[N+]([O-])c1cc(-c2nc(-c3ccco3)no2)ccc1NCc1ccccc1`, the survival is 47% (active). `COc1ccccc1N1CCN(C(=O)Cn2ncc3c2-c2cc(C)ccc2OC3)CC1`: the survival was 58%.

In the case of `CCOc1ccccc1Oc1ncnc2c1oc1ccccc12`, the survival is 83%. Turning to `COc1ccc(C(=O)c2sc(Nc3cc(Cl)ccc3C)nc2N)cc1OC`, the survival was 131%. For the compound `CCCCn1c(NCc2cc(Br)ccc2O)nc2ccccc21`, the survival was 42% (active).

On to `COc1cc(C(=O)NCCSc2c(-c3ccccc3)[nH]c3ccccc23)cc(OC)c1OC`, for which the survival is 68%. `Cc1cccc(CC(=O)Nc2c(C(=O)Nc3cccc(F)c3)oc3ccccc23)c1`: the survival was 57%. For `CCc1ccc(CNC(=O)c2c(C)oc3ncn(CC(C)C)c(=O)c23)cc1`, the survival is 88%. In the case of `COc1ccc(NC(=O)CSc2nc3ccccc3n2CC(=O)NCc2ccc(F)cc2)cc1`, the survival is -5% (active). In the case of `CC1=C(C(=O)NCc2ccccc2C)C2(CCCCCC2)OC1=O`, the survival was 78%. As for `COc1ccc(NC(=O)c2coc(C)c2)cc1`, the figure is 82%; as for `O=C(/C=C/c1ccco1)Nc1ccc(Cl)c(-c2nc3cc(Cl)ccc3o2)c1`, 65%; as for `CCCN(CCC)CC(O)Cn1cc(/C=C/C(=O)c2ccc(OCC)cc2)c2ccccc21` (stereo unspecified), 11% (active). With `Cc1ccc(C(=O)OCc2cc(=O)n3nc(-c4cccs4)sc3n2)cc1`, the survival was 95%. As for `Cc1c(-c2ccc(Br)cc2)c(=O)oc2ccc(OC(=O)N3CCOCC3)cc12`, the survival was 86%. Turning to `CC1CCN(S(=O)(=O)c2cn(CC(=O)Nc3ccc(F)c(Cl)c3)c(=O)c3ccccc23)CC1`, the survival was 73%.

For the compound `CSc1ncc(Cl)c(C(=O)N(Cc2ccc(N(C)C)cc2)Cc2ccco2)n1`, the survival is 80%. On to `Cc1ccc(C)c(N(C)C(=O)c2cc3c(s2)-c2ccccc2OC3)c1`, for which the survival is -3% (active).

As for `COc1cccc(-n2c(-c3ccc(Cl)cc3)cc3c2CC(C)(C)CC3=O)c1`, the survival was 35% (active). With `CCCOc1ccc(N2CC(C(=O)Nc3cccc(Cl)c3Cl)CC2=O)cc1` (stereo unspecified), the survival was 145%. As for `COc1ccccc1CNC(=O)CCC1N=C2c3ccccc3N=C(SCC(=O)Nc3ccc(F)cc3)N2C1=O` (stereo unspecified), the survival was 84%. For the compound `CCCC(=O)N(c1ccc2oc3c(c2c1)CCCC3)S(=O)(=O)c1ccc(CC)cc1`, the survival was 39% (active). Consider `Cc1ccccc1Nc1sc(C(=O)c2ccc3c(c2)OCO3)c(N)c1S(=O)(=O)c1ccccc1`, for which the survival was 78%. Take `COC(=O)c1ccc(NC(=O)c2cc3cc(C)ccc3n2C)cc1`: the survival was 66%. With `Cc1ccc(CCNC(=O)C2CCCN(c3nnc(C)c4c(C)n(-c5ccccc5)nc34)C2)cc1` (stereo unspecified), the survival was 80%. In the case of `CCC(C)NC(=O)Cn1c(=O)ccc2cc(S(=O)(=O)N3CCCC3)ccc21` (stereo unspecified) it was 37% (active); in that of `O=[N+]([O-])c1ccc(O)c(-c2ccnc3cc(-c4ccccc4)nn23)c1`, 20% (active); in that of `O=C(Nc1ccc2c(c1)OCCO2)C1CCCN(S(=O)(=O)Cc2ccccc2)C1` (stereo unspecified), 102%. `CC(C)=NNC(=O)CNc1ccccc1Cl`: the survival was 79%. For `O=C(NC1CC1)c1ccc(Cn2c(SCc3ccc(F)cc3)nc3cccnc32)cc1`, the survival was 78%. On to `Cc1ccc(CNC(=O)CSc2c3c(nc4ccc(Cl)cc24)CCCC3)cc1`, for which the survival is 76%.

As for `O=C(CN(CC1CCCO1)S(=O)(=O)c1ccc(S(=O)(=O)N2CCOCC2)cc1)Nc1ccccc1` (stereo unspecified), the survival is 89%. Take `O=C(C1CC(c2ccccc2O)=NO1)N1CCCC1` (stereo unspecified): the survival was 91%. In the case of `CCN(c1cccc(C)c1)S(=O)(=O)c1ccc2[nH]cc(C(=O)NCCCOC)c(=O)c2c1` it was 67%. In the case of `Cn1c(=O)c(=O)n(C)c2cc(S(=O)(=O)CCC(=O)Nc3ccc(F)cc3)ccc21` it was 83%. Turning to `COc1ccc(-c2nc(C)c(CCNC(=O)c3ccc(C(F)(F)F)cc3)s2)cc1OC`, the survival is -2% (active). On to `Cc1cccn2c(=O)c3cc(C(=O)NCc4ccccc4Cl)sc3nc12`, for which the survival was 62%.

With `Cc1ccc(-c2cc(C(=O)Oc3ccccc3)c3cc(C)ccc3n2)cc1`, the survival was 76%. As to `COc1ccc(-n2nc(C(=O)Nc3ccc(Br)cc3C)c3c4ccccc4n(C)c3c2=O)cc1`, the survival is 97%. As for `O=C(CSc1oc(-c2ccccc2)nc1S(=O)(=O)c1ccc(Cl)cc1)c1ccccc1`, the figure is 44% (active); as for `CCOC(=O)c1cnc2c(C)c(Cl)ccc2c1Nc1ccc(C)cc1C`, 142%. As for `COc1ccc(CC(=O)Nc2ccc3nc(Nc4ccc(OC)cc4)cc(C)c3c2)cc1`, the figure is 55%; as for `COCCCn1c(SCC(=O)N2CC(=O)Nc3ccccc32)nnc1-c1ccoc1C`, 79%. Turning to `Cc1ccc(NC(=O)c2ccc3c(O)c(S(=O)(=O)c4ccccc4)c(=O)[nH]c3c2)cc1Cl`, the survival was 78%. For `O=C(Nc1ccccc1Cl)c1sc2cccc(Cl)c2c1Cl`, the survival is 63%. As for `Cn1c(Nc2ccc(Cl)cc2)cc(=O)n(C)c1=O`, the figure is 93%.

Consider `O=C(NCc1ccccc1)c1ccc2oc(=O)n(Cc3ccccc3)c2c1`, for which the survival was 72%. As to `O=C(c1ccco1)n1nc(-c2ccc(Cl)cc2)nc1NCc1ccccc1`, the survival is 74%.

Turning to `CCc1ccc(CNC(=O)c2c(C)oc3ncnc(N4CCOCC4)c23)cc1`, the survival is 128%. Regarding `CCCCN(CC)C(=O)c1c[nH]c2ccc(S(=O)(=O)N(C)c3ccc(Cl)cc3)cc2c1=O`, the survival was 95%. As for `COC(=O)c1ccc(NC(=O)C(=O)NCC(c2cccnc2)N2CCc3ccccc32)cc1` (stereo unspecified), the figure is 34% (active); as for `O=C(c1ccccc1)N1CCN(S(=O)(=O)c2ccccc2)CC1`, 68%; as for `COc1ccc(N(C(=O)c2snc(C(N)=O)c2N)C(C(=O)NCc2ccc(F)cc2)c2ccc(C)o2)c(OC)c1` (stereo unspecified), 67%. Turning to `Cc1cccc(OCC(=O)Nc2ccc(C(=O)OCc3cc(=O)n4nc(C5CC5)sc4n3)cc2)c1`, the survival is -2% (active). `CN(C)c1ccc(CNC(=O)C2CCN(c3nc4ccccc4[nH]3)CC2)cc1`: the survival was 63%.

On to `COc1cc(Cl)c(C)cc1NC(c1ccccc1)c1nnc(-c2ccccc2Cl)o1` (stereo unspecified), for which the survival is 69%. As for `Cc1cccc(/C=C(\C#N)c2nc3ccccc3c(=O)[nH]2)c1`, the survival was 91%. In the case of `COc1ccc(NC(=O)c2oc3c(c2C)-c2nn(Cc4c(F)cccc4Cl)cc2CC3)c(OC)c1` it was 72%; in that of `COc1ccc2oc(-c3cccc(NC(=O)c4cc([N+](=O)[O-])ccc4N4CCOCC4)c3)nc2c1`, 49%. As for `CCn1c(C)c(C)c2cc(C(=O)NCc3ccc(OC)cc3OC)ccc21`, the figure is 70%; as for `CCOc1ccc(NC(=O)C(=O)NCCc2csc(-c3ccc(F)cc3)n2)cc1`, 82%. With `CCN(CC)N=Nc1ccc(S(=O)(=O)Nc2nc(C)cc(C)n2)cc1`, the survival was 100%.

Take `COC(=O)CN(C#N)c1nc(SC)nc(N(C)C)n1`: the survival is 52% (active).

As for `CC1CN(c2ccc(Cl)cc2)c2nc3c(c(=O)n(CC(=O)O)c(=O)n3C)n2C1` (stereo unspecified), the survival is 84%. Regarding `O=C(O)c1cccc(N2C(=O)c3cccnc3C2=O)c1`, the survival was 83%. As for `O=C(COc1ccc(Cl)cc1)Nc1ccc(-c2nc3ccccc3s2)c(O)c1`, the survival is 68%.

With `COc1ccc(C2C=C(c3ccccc3)Nc3nc(NS(=O)(=O)c4ccccc4)nn32)cc1` (stereo unspecified), the survival is 25% (active). Regarding `CCOC(=O)N1CCc2c(sc3c2c(=O)n(Cc2ccccc2)c(=O)n3Cc2cccc(C)c2)C1`, the survival was 83%.

As to `O=C(Nc1ccc(Br)cc1)C1CCCN1S(=O)(=O)c1ccc(F)cc1` (stereo unspecified), the survival is 66%. As to `CCOc1ccc(CNC(=O)c2ccc3c(c2)nc2n3CCOC2)cc1`, the survival was 90%. As to `COc1ccc(-c2cc(C(=O)Nc3c(C)nn(Cc4ccc(F)cc4)c3C)no2)cc1OC`, the survival was 59%. With `Cc1c(C#N)c2ccccc2n1CC(=O)NC1CCCCCC1`, the survival was 72%. With `CCOc1ccc(NC(=O)N2CCC(CN3CCCCCC3)CC2)cc1`, the survival was 115%. Regarding `COc1ccccc1C(=O)Nc1nnc(S(=O)(=O)N2CCCCC2)s1`, the survival is 69%. On to `COc1ccc(S(=O)(=O)N2CCC(Oc3ccc(-n4cnnn4)cc3)CC2)cc1`, for which the survival is 90%. Take `Cc1ccc(C)c(N(C)C(=O)Cc2c(C(=O)O)[nH]c3ccc(Cl)cc23)c1`: the survival is 40% (active).

`CCc1ccc(NC(=O)c2ccc(CNS(=O)(=O)c3ccc4c(c3)C(C)(C)C(=O)N4C)cc2)cc1`: the survival was 64%.

Turning to `CCn1c(=O)c(C(=O)Nc2cc(OC)c(OC)c(OC)c2)nc2ccccc21`, the survival is 89%. In the case of `COc1ccc(C2=NC(c3ccncc3)=Nc3ccc(Br)cc3N2)cc1` it was 82%; in that of `Cc1nn(-c2ccccc2)c(-n2cccc2)c1C(=O)NCCc1ccc(Cl)cc1`, 4% (active). Take `COC(=O)Cn1c(SCCOc2ccccc2Cl)nc2ccccc21`: the survival is 42% (active). Consider `Cc1ccc(Nc2c(-c3cccnc3)nc3ccc(Cl)cn23)cc1`, for which the survival is 83%. As for `Cc1ccc(-c2nnc(Nc3ccc(O)cc3)c3ccccc23)cc1S(=O)(=O)NCC1CCCO1` (stereo unspecified), the survival was 93%.
